From PubChem
This is a sample that favours compounds with a hit; in the whole collection about 2% have one here.
p53 PUMA act = re-activators of the mutant p53 pathway; SW480 PUMA-promoter luciferase, p53 mutant reactivation; activation, % at 9.98 µM; 1.5% of 28,000 active; AID 624151; in the data active = activation above about 52%
ID4 SMM = binds human ID4 protein on microarray. small molecule microarray, Flag-ID4 binding, fluorescence F/B. calls only. 1.2% of 31,000 active. P47928; call rule not given here;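 also: a binder raises fluorescence above local background on the spot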
Target sequence (P47928 whole entry, looked up): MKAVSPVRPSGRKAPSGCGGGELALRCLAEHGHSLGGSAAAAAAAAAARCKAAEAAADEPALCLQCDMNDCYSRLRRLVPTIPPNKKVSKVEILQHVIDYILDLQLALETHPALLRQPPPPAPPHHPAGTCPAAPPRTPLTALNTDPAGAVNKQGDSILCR
STK33 kin inh = inhibitors of human STK33 kinase; 0.44% of 27,000 active; inhibition, % at 12.5 µM; ADP-Glo luminescence, MBP substrate; in the data active = inhibition above about 20%
An asterisk follows results filed as active.

For C[C@H](CO)N1C[C@H](C)[C@@H](CN(C)C(=O)c2ccncc2)Oc2cc(C3=CCCC3)ccc2S1(=O)=O the results were p53 PUMA act 9.9 and ID4 SMM active.
`Cc1c(Cl)ccc2c(C(=O)Nc3ccc(S(=O)(=O)N4CCOCC4)cc3)cc(-c3cccnc3)nc12` gave p53 PUMA act -11.7, ID4 SMM inactive and STK33 kin inh 2.6.
For C[C@@H]1CN([C@@H](C)CO)S(=O)(=O)c2ccc(/C=C/c3ccccc3)cc2O[C@H]1CN(C)Cc1ccc(C(=O)O)cc1 the results were p53 PUMA act -4.8 and ID4 SMM active.
`OCc1nc2ccccc2n1CC(O)Cn1ccc2ccccc21` (stereo not drawn) gave p53 PUMA act -14.9, ID4 SMM inactive and STK33 kin inh -2.0.
Screening COc1ccccc1NC(=O)CSc1nnnn1-c1cccc(C)c1C returned p53 PUMA act -11.0, ID4 SMM inactive and STK33 kin inh -2.0.
For Cc1nc(SCC(=O)Nc2cc(C(F)(F)F)ccc2Cl)nc2c1CCCC2 the results were p53 PUMA act -5.1, ID4 SMM inactive and STK33 kin inh 0.2.
For COc1cc2c(cc1OC)CN(C(=O)[C@@H]1[C@H]3C(=O)O[C@H](c4ccccc4)[C@H](c4ccccc4)N3[C@H](c3ccc(OCCO)cc3)[C@@]13C(=O)Nc1ccc(C#CC4=CCCCC4)cc13)CC2 the results were STK33 kin inh 18.3.
Screening COc1ccc(CSCC(N)C(=O)O)cc1Br (stereo not drawn) returned p53 PUMA act 4.2, ID4 SMM inactive and STK33 kin inh -6.0.
`COc1cccc(NC(=O)CSc2nc(C)c(C)c(C)c2C#N)c1` gave p53 PUMA act -0.1, ID4 SMM inactive and STK33 kin inh -2.2.
Screening COc1ccc(-c2csc3ncn(CC(=O)Nc4sc5c(c4C#N)CCC5)c(=O)c23)cc1OC returned p53 PUMA act -7.8, ID4 SMM active and STK33 kin inh 1.9.
`COc1ccc(CC(=O)NN2CCN(c3ccccc3)CC2)cc1` gave STK33 kin inh 0.5.
N#Cc1ccc(-c2cccs2)nc1SCC(=O)Nc1sc2c(c1C#N)CCCC2 was read as p53 PUMA act 5.9, ID4 SMM inactive and STK33 kin inh 5.6.
For Cc1cccc(OCC(=O)Nc2cccc(-c3nnc(-c4ccccc4)o3)c2)c1 the results were p53 PUMA act 90.9*, ID4 SMM inactive and STK33 kin inh 7.7.
Screening Cc1ccc2nc(-c3cccc(Br)c3)cc(C(=O)NCc3cccnc3)c2c1 returned p53 PUMA act 57.5*, ID4 SMM inactive and STK33 kin inh -1.7.
For Cc1ccc(-c2cnc3c(c2)C(=O)N([C@@H](C)CO)C[C@H](C)[C@@H](CN(C)C)O3)cc1 the results were ID4 SMM inactive.
`Cc1noc(C)c1S(=O)(=O)N(C)C[C@@H]1OCCCC[C@@H](C)Oc2ccc(NC(=O)CCCN(C)C)cc2C(=O)N([C@H](C)CO)C[C@@H]1C` gave p53 PUMA act 1.3 and ID4 SMM inactive.
`COc1ccc(CN=Cc2ccc(C(F)(F)F)cc2)cc1` gave p53 PUMA act 3.1 and ID4 SMM inactive.
`O=C1c2ccccc2S(=O)(=O)N1CC(O)Cn1ccc2ccccc21` (stereo not drawn) gave p53 PUMA act 17.1, ID4 SMM active and STK33 kin inh -4.5.
`CNC[C@@H]1OCCCC[C@@H](C)Oc2ccc(NC(=O)Nc3ccc4c(c3)OCO4)cc2C(=O)N([C@H](C)CO)C[C@@H]1C` gave STK33 kin inh 0.1.
CCn1c2ccccc2c2nnc(SCC(N)=O)nc21 was read as p53 PUMA act -5.6, ID4 SMM inactive and STK33 kin inh 5.8.
Screening C[C@@H]1CN([C@H](C)CO)C(=O)c2cc(C#CCN(C)C)cnc2O[C@H]1CN(C)C(=O)c1cccnc1 returned p53 PUMA act -1.6 and ID4 SMM active.
CCn1c(SCC(=O)N2c3ccccc3Sc3ccccc32)nnc1-c1cc(OC)cc(OC)c1 was read as p53 PUMA act -5.9, ID4 SMM inactive and STK33 kin inh 5.8.
Cc1ccc(N(CC(=O)Nc2c(C)n(C)n(-c3ccccc3)c2=O)S(C)(=O)=O)cc1Cl was read as p53 PUMA act -17.2, ID4 SMM active and STK33 kin inh -1.5.
O=C(C[C@@H]1CC[C@@H](NS(=O)(=O)c2ccccc2)[C@H](CO)O1)NCCN1CCCCC1 was read as ID4 SMM inactive.
`O=C(O)C(Cc1ccccc1)N1C(=O)c2ccccc2C1=O` (stereo not drawn) gave p53 PUMA act 65.2*, ID4 SMM inactive and STK33 kin inh 2.3.
`O=C(CSc1nnc(-c2cccnc2)n1-c1ccccc1)N1CCc2ccccc21` gave p53 PUMA act -9.6, ID4 SMM inactive and STK33 kin inh 4.6.
Screening COc1ccc(NC(=O)CSc2nnc(C)s2)c([N+](=O)[O-])c1 returned p53 PUMA act 1.7, ID4 SMM inactive and STK33 kin inh -2.0.
COc1ccc([N+](=O)[O-])cc1NC(=O)CN(c1ccc(C)cc1)S(C)(=O)=O was read as p53 PUMA act 7.1, ID4 SMM inactive and STK33 kin inh -1.9.
COc1ccccc1OCC(=O)Nc1ccc(-c2nc3ccc(C)cc3[nH]2)cc1 was read as p53 PUMA act 1.1, ID4 SMM inactive and STK33 kin inh 17.1.
`O=C(CSc1nnnn1-c1ccccc1)Nc1cccc2nsnc12` gave p53 PUMA act -9.9, ID4 SMM inactive and STK33 kin inh 3.6.
Cc1c(Cl)cccc1NC(=O)CSc1nnc(-c2cccc(Cl)c2)n1C was read as p53 PUMA act -6.3, ID4 SMM inactive and STK33 kin inh -6.0.
CCn1c(SCC(=O)Nc2cccc(Cl)c2C)nnc1-c1ccc(Br)cc1 was read as p53 PUMA act -11.3, ID4 SMM inactive and STK33 kin inh 1.3.
`COC(=O)c1ccc(Cl)c(NC(=O)CN(c2ccc(I)cc2)S(C)(=O)=O)c1` gave p53 PUMA act 3.5, ID4 SMM inactive and STK33 kin inh 1.7.
For Cc1cc(C)cc(OCC(=O)Nc2cccc(-c3nnc(-c4ccco4)o3)c2)c1 the results were p53 PUMA act 41.6, ID4 SMM inactive and STK33 kin inh 13.0.
COc1cc2c(c3c1C(=O)C[C@H](c1ccccc1)O3)C=CC(C)(C)O2 was read as p53 PUMA act 29.0 and STK33 kin inh -0.2.
O=c1cc(CO)oc(C(Nc2ccccn2)c2ccccc2O)c1O (stereo not drawn) was read as p53 PUMA act 11.7 and ID4 SMM inactive.
C[C@H](CO)N1C[C@H](C)[C@H](CN(C)C(=O)Nc2ccccc2)Oc2ncc(/C=C/c3ccccc3)cc2C1=O was read as p53 PUMA act 0.1, ID4 SMM active and STK33 kin inh 0.3.
Screening CCc1cccc(OCC(=O)Nc2ccccc2C(N)=O)c1 returned p53 PUMA act 129.9*, ID4 SMM inactive and STK33 kin inh -0.2.
Screening CNC[C@@H]1OCCCC[C@H](C)Oc2ccc(NC(=O)Nc3ccc4c(c3)OCO4)cc2C(=O)N([C@@H](C)CO)C[C@@H]1C returned p53 PUMA act 1.5 and ID4 SMM active.
COc1ccc(OCC(=O)Nc2ccccc2C(=O)Nc2ccccc2)cc1 was read as p53 PUMA act 6.2, ID4 SMM inactive and STK33 kin inh 4.5.
C/C=C(/C)C(=O)O[C@H]1CC(C)(C)C[C@H]2C3=CCC4[C@@]5(C)CC[C@H](O[C@@H]6O[C@H](C(=O)O)[C@@H](O[C@@H]7O[C@H](CO)[C@H](O)[C@H](O)[C@H]7O[C@@H]7O[C@H](CO)[C@@H](O)[C@H](O)[C@H]7O)[C@H](O)[C@H]6O[C@@H]6O[C@@H](C)[C@H](O)[C@@H](O)[C@H]6O)C(C)(C)C5CC[C@@]4(C)[C@]3(C)C[C@@H](O)[C@@]12CO (stereo partly drawn) was read as STK33 kin inh -9.3.
